# Laboratory results: the supplement of paper PMC11219838
# Tested on: Ditylenchus dipsaci
# Experiment: proportion of mobile D. dipsaci (mixed stage) relative to DMSO control (fraction of DMSO control); higher = more viable, less nematicidal, active = 0.86 or less; extreme values may be limits of the assay
# Settings: 60 µM; 5 days; temperature: 20 °C
# How it was run: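 D. dipsaci were grown on pea plants in Gamborg B-5 agar and extracted through a filter funnel into water, and about 20 worms were added per 96-well well in distilled water. Compound was pinned to 60 µM final (0.6% v/v DMSO), and sealed plates were shaken at 200 rpm for 5 days at 20 °C. After 2 µL 1 M NaOH was added, mobile worms were scored microscopically. Mobility was expressed relative to DMSO controls and averaged over two biological replicates.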
row,Structure (SMILES),proportion of mobile D. dipsaci
1,CCOc1ccccc1-c1nc(-c2cccc(C)c2)no1,1 (inactive)
2,CCOC(=O)c1sc(NC(=O)CSc2nnc(-c3ccc(Cl)cc3)o2)c(C(=O)OCC)c1C,1 (inactive)
3,CC(Oc1ccccc1)c1nc(-c2cccnc2)no1 (centres undefined),1 (inactive)
4,Cc1cccc(-c2noc(COc3ccc(Cl)cc3)n2)c1,1 (inactive)
5,COc1cccc(-c2noc(COc3cccc(C)c3)n2)c1,1 (inactive)
6,CC(C)(C)c1ccc(-c2noc(COc3ccccc3)n2)cc1,1 (inactive)
7,Cc1ccccc1-c1noc(-c2ccccc2C(=O)NCc2ccccc2)n1,1 (inactive)
8,CN(C(=O)CSc1nnc(-c2ccccc2)o1)c1ccccc1,1 (inactive)
9,Clc1ccc(SCc2nc(-c3cccnc3)no2)cc1,1 (inactive)
10,Brc1ccc(-c2noc(-c3ccco3)n2)o1,1 (inactive)
11,COc1cccc(-c2noc(CSc3ccc(Cl)cc3)n2)c1,1 (inactive)
12,Cc1ccc(-c2nnc(SCc3ccccc3C#N)o2)cc1,1 (inactive)
13,CC(C)(C)C(=O)CSc1nnc(-c2ccc(Cl)cc2Cl)o1,1 (inactive)
14,CCOc1nc(-c2ccccc2)ccc1-c1noc(CC)n1,1 (inactive)
15,Fc1cccc(Cl)c1CSc1nnc(-c2ccccc2Cl)o1,1 (inactive)
16,Cc1ccccc1CSc1nnc(-c2ccccc2)o1,1 (inactive)
17,COc1nc(-c2ccccc2)ccc1-c1noc(C(C)C)n1,1 (inactive)
18,Clc1ccc(OCc2nc(-c3ccccc3)no2)c(Br)c1,1 (inactive)
19,COc1ccccc1-c1nc(-c2ccc(Cl)cc2)no1,1 (inactive)
20,Cc1cccc(-c2noc(-c3ccc(C)c(Cl)c3)n2)c1,1 (inactive)

row,Structure (SMILES),proportion of mobile D. dipsaci
1,COc1cccc(NC(=O)c2ccccc2-c2nc(-c3ccccc3Cl)no2)c1,1 (inactive)
2,COc1ccc(-c2noc(COc3ccc(Br)c(C)c3)n2)cc1,1 (inactive)
3,O=C(CSc1nnc(-c2ccccc2)o1)NC1CCCCC1,1 (inactive)
4,Cc1ccc(CSc2nnc(-c3ccco3)o2)c(C)c1,1 (inactive)
5,Cc1cccc(-c2noc(-c3ccc4c(c3)OCO4)n2)c1,1 (inactive)
6,Cc1cc(Cl)ccc1OCc1nc(-c2cccnc2)no1,1 (inactive)
7,CCCc1nnc(CSc2nnc(-c3ccc(Cl)cc3)o2)o1,0.812 (active)
8,c1csc(-c2nnc(-c3cccs3)o2)c1,0.769 (active)
9,Cc1ccc(-c2nc(-c3ccccc3Cl)no2)cc1,1 (inactive)
10,O=C(CSc1nnc(-c2ccncc2)o1)Nc1ccccc1Cl,1 (inactive)
11,Clc1ccc(-c2nc(-c3cccnc3)no2)c(Cl)c1,1 (inactive)
12,COc1ccccc1-c1nc(-c2ccccc2)no1,1 (inactive)
13,Cc1cccc(-c2noc(-c3ccccc3Cl)n2)c1,1 (inactive)
14,O=C(CSc1nnc(-c2cccnc2)o1)c1ccc(Br)cc1,1 (inactive)
15,COc1ccc(-c2nnc(SCc3ccc(C#N)cc3)o2)cc1,1 (inactive)
16,Cc1ccc(-c2nc(-c3cccnc3)no2)c(C)c1,1 (inactive)
17,Cc1ccccc1OCc1nc(-c2ccc(NC(=O)c3ccc(Br)o3)cc2)no1,1 (inactive)
18,Cc1cc(OCc2nc(-c3cccnc3)no2)ccc1Cl,1 (inactive)
19,CCOc1ccccc1-c1nnc(SCc2ccccc2)o1,1 (inactive)
